In article PMC9838217, “Structure of SALL4 zinc finger domain reveals link between AT-rich DNA binding and Okihiro syndrome” one finds binding signal data, which are given here for 30 sequences.

What all share (assay): HT-SELEX; high values mean tight binding
Holding throughout (settings): protein: recombinant; vector His6-GST; dsDNA, one strand shown

The target in assay [1] is T1, SALL4 ZFC4 WT (HT-SELEX) (Mus musculus, UniProt Q8BX22 870-940).
T1 sequence: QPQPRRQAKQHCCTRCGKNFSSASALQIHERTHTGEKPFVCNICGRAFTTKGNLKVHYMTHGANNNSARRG
The essentials: (§1)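 Purified recombinant mouse SALL4 zinc finger cluster 4 (residues 870–940, 1 µg) was incubated with library DNA (1.5 µg first cycle, 200 ng later) in 100 µl of 10 mM Tris–HCl pH 7.5, 50 mM NaCl, poly(dI-dC) and DTT for 10 min at room temperature, with Ni2+ bead capture and reselection for up to 6 cycles in triplicate. MiSeq reads were scanned for 6-mers. Binding signal is each canonical k-mer's read fraction as fold change relative to the initial random library.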

The target in assay [2] is T2, SALL4 ZFC4 R900W (HT-SELEX) (Mus musculus, UniProt Q8BX22 870-940, R900W).
T2 sequence: T1 sequence with R31W
Summed up: as §1

In assay [3] the target is T3, SALL4 ZFC4 G921D (HT-SELEX) (Mus musculus, UniProt Q8BX22 870-940, G921D).
T3 sequence: T1 sequence with G52D
The essentials:
as §1

Numbering of substitutions follows the chain as printed.

For AAATTG, the results for the binding signal in assay [1], in assay [2] and in assay [3] were 1.6 ± 0.125 fold-change vs cycle 0, 1.53 ± 0.0609 fold-change vs cycle 0 and 1.48 ± 0.0586 fold-change vs cycle 0, respectively.
As to CACAAG, the binding signal in assay [1] amounted to 0.713 ± 0.0143 fold-change vs cycle 0; in assay [2] it was 0.853 ± 0.0253 fold-change vs cycle 0; in assay [3], 0.901 ± 0.0111 fold-change vs cycle 0.
Take CCAGTC: the binding signal is 0.437 ± 0.0378 fold-change vs cycle 0 in assay [1], 0.533 ± 0.0426 fold-change vs cycle 0 in assay [2] and 0.62 ± 0.0337 fold-change vs cycle 0 in assay [3].
On to CTTAAC, for which the binding signal in assay [1] is 1.38 ± 0.0537 fold-change vs cycle 0; in assay [2], 1.58 ± 0.0426 fold-change vs cycle 0; in assay [3], 1.42 ± 0.0747 fold-change vs cycle 0.
With ACTACA, the binding signal in assay [1] came out at 1.29 ± 0.0616 fold-change vs cycle 0; in assay [2] it was 1.42 ± 0.0632 fold-change vs cycle 0; in assay [3], 1.34 ± 0.0704 fold-change vs cycle 0.
The matching figures for GACAAC: 0.673 ± 0.0124 fold-change vs cycle 0, 0.798 ± 0.0444 fold-change vs cycle 0 and 0.89 ± 0.0263 fold-change vs cycle 0.
CCTTGC: the binding signal in assay [1] was found to be 0.381 ± 0.0117 fold-change vs cycle 0; in assay [2], 0.45 ± 0.00496 fold-change vs cycle 0; in assay [3] it was 0.554 ± 0.0487 fold-change vs cycle 0.
CCTAGA: the results for the binding signal in assay [1], in assay [2] and in assay [3] were 0.844 ± 0.0425 fold-change vs cycle 0, 0.937 ± 0.0552 fold-change vs cycle 0 and 0.97 ± 0.04 fold-change vs cycle 0, respectively.
Regarding AATTTC, the binding signal in assay [1] was determined as 2.1 ± 0.178 fold-change vs cycle 0; in assay [2], 1.76 ± 0.0861 fold-change vs cycle 0; in assay [3], 1.64 ± 0.101 fold-change vs cycle 0.
For CATCAA the same measures were 1.23 ± 0.0349 fold-change vs cycle 0, 1.37 ± 0.0542 fold-change vs cycle 0 and 1.32 ± 0.0556 fold-change vs cycle 0.
Regarding CAATCG, the binding signal in assay [1] was 0.623 ± 0.00929 fold-change vs cycle 0; in assay [2] it was 0.726 ± 0.0311 fold-change vs cycle 0; in assay [3], 0.821 ± 0.0438 fold-change vs cycle 0.
Turning to ACACCC, the values for the binding signal in assay [1], in assay [2] and in assay [3] were 0.416 ± 0.0284 fold-change vs cycle 0, 0.506 ± 0.0389 fold-change vs cycle 0 and 0.581 ± 0.0534 fold-change vs cycle 0, respectively.
For the sequence CTTAGC, the binding signal in assay [1] was determined as 0.73 ± 0.019 fold-change vs cycle 0; in assay [2] it was 0.843 ± 0.0192 fold-change vs cycle 0; in assay [3], 0.8905 ± 0.00272 fold-change vs cycle 0.
CAAAGC: the binding signal was found to be 0.565 ± 0.00649 fold-change vs cycle 0 in assay [1], 0.654 ± 0.0334 fold-change vs cycle 0 in assay [2] and 0.761 ± 0.0246 fold-change vs cycle 0 in assay [3].
Regarding CGGAAA, the binding signal in assay [1] turned out to be 0.548 ± 0.0301 fold-change vs cycle 0; in assay [2], 0.591 ± 0.00691 fold-change vs cycle 0; in assay [3], 0.694 ± 0.0765 fold-change vs cycle 0.
As to GTCAAA, the binding signal in assay [1] was found to be 0.9908 ± 0.00315 fold-change vs cycle 0; in assay [2], 1.12 ± 0.0182 fold-change vs cycle 0; in assay [3] it was 1.13 ± 0.0122 fold-change vs cycle 0.
Take AGGTGA: the binding signal came to 0.887 ± 0.0607 fold-change vs cycle 0 in assay [1], 0.987 ± 0.0758 fold-change vs cycle 0 in assay [2] and 1.04 ± 0.0735 fold-change vs cycle 0 in assay [3].
With GCTATA, the binding signal in assay [1] turned out to be 1.13 ± 0.0575 fold-change vs cycle 0; in assay [2], 1.11 ± 0.0825 fold-change vs cycle 0; in assay [3] it was 1.15 ± 0.0714 fold-change vs cycle 0.
On to AAGCAT, for which the figures for the binding signal in assay [1], in assay [2] and in assay [3] were 1.23 ± 0.027 fold-change vs cycle 0, 1.26 ± 0.0143 fold-change vs cycle 0 and 1.273 ± 0.011 fold-change vs cycle 0, respectively.
In the case of CGAACA, the results for the binding signal in assay [1], in assay [2] and in assay [3] were 0.588 ± 0.0204 fold-change vs cycle 0, 0.694 ± 0.0214 fold-change vs cycle 0 and 0.787 ± 0.0244 fold-change vs cycle 0, respectively.
The matching figures for CATTGG: 0.754 ± 0.0443 fold-change vs cycle 0, 0.867 ± 0.0514 fold-change vs cycle 0 and 0.924 ± 0.0186 fold-change vs cycle 0.
AGACGG: the results for the binding signal in assay [1], in assay [2] and in assay [3] were 0.342 ± 0.0181 fold-change vs cycle 0, 0.409 ± 0.00782 fold-change vs cycle 0 and 0.522 ± 0.0641 fold-change vs cycle 0, respectively.
In the case of CAACCA, the binding signal in assay [1] stood at 0.686 ± 0.0177 fold-change vs cycle 0; in assay [2], 0.804 ± 0.0166 fold-change vs cycle 0; in assay [3], 0.877 ± 0.0338 fold-change vs cycle 0.
Consider AAGCGT, for which the binding signal in assay [1] was 0.524 ± 0.0507 fold-change vs cycle 0; in assay [2], 0.607 ± 0.0218 fold-change vs cycle 0; in assay [3] it was 0.726 ± 0.0141 fold-change vs cycle 0.
Take ACCATC: the binding signal worked out at 0.858 ± 0.0322 fold-change vs cycle 0 in assay [1], 0.944 ± 0.0334 fold-change vs cycle 0 in assay [2] and 0.994 ± 0.0236 fold-change vs cycle 0 in assay [3].
ATTAGC: the figures for the binding signal in assay [1], in assay [2] and in assay [3] were 1.14 ± 0.0454 fold-change vs cycle 0, 1.18 ± 0.016 fold-change vs cycle 0 and 1.2 ± 0.034 fold-change vs cycle 0, respectively.
As to CCTAGC, the results for the binding signal in assay [1], in assay [2] and in assay [3] were 0.4 ± 0.0405 fold-change vs cycle 0, 0.434 ± 0.0293 fold-change vs cycle 0 and 0.55 ± 0.055 fold-change vs cycle 0, respectively.
Take GAACTC: the binding signal in assay [1] is 0.875 ± 0.0352 fold-change vs cycle 0; in assay [2], 1.03 ± 0.0309 fold-change vs cycle 0; in assay [3], 1.04 ± 0.0772 fold-change vs cycle 0.
Regarding AGGTAC, the results for the binding signal in assay [1], in assay [2] and in assay [3] were 0.804 ± 0.0355 fold-change vs cycle 0, 0.942 ± 0.0186 fold-change vs cycle 0 and 0.9735 ± 0.00829 fold-change vs cycle 0, respectively.
As to AGCTCC, the results for the binding signal in assay [1], in assay [2] and in assay [3] were 0.365 ± 0.00759 fold-change vs cycle 0, 0.455 ± 0.0186 fold-change vs cycle 0 and 0.588 ± 0.0519 fold-change vs cycle 0, respectively.
